Reference: PubChem BioAssay (NCATS)
Results filed as inconclusive are left out. Activity calls are given as the source filed them. Unless noted, calls follow the shape of the dose curve; as a rule, active = well fitted curve in either direction with a large enough effect (not every such curve was filed as active); inconclusive = small, poorly fitted or top-dose-only effect, or another doubt; inactive = flat fitted curve, though single readings scatter.

How the values were obtained:
[1] = target: Lysosomal acid glucosylceramidase (Homo sapiens) (UniProt P04062); assay: Glucocerebrosidase-p2 (AID 348; in the data active = potency below about 10 µM; also: potency is read from the fitted curve at half-maximal effect); settings: purified GBA, blue fluorogenic substrate, 40 min
How it was run: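 Compounds titrated from 0.6 nM upwards against 0.2 nM enzyme in pH 5.9 citric acid/KH2PO4, taurocholate, tween-20; blue fluorogenic substrate 80 uM, 40 min room temperature, stopped and read Ex 365/Em 440 for AC50.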

[2] = AP1 Signaling Pathway (AID 357); settings: ME-180 AP-1-bla reporter, EGF-induced, beta-lactamase ratio, 5 h; at 7.69 µM (top of the series) unless noted;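 also: ME-180 reporter cells stimulated with EGF at its EC50 level; % is scaled to controls: 0 for no effect and ±100 for the full control effect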
How it was run: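 First, ME-180 AP-1-bla cells were cultured overnight at 37 °C in low-serum Opti-MEM. Next, titrated compounds with EC50 EGF were incubated 5 hours. Finally, CCF4 was added for 2.5 hours and the 460/530 nm ratio recorded.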

[3] = Stat Signaling Pathway (AID 446); settings: ME-180 SIE beta-lactamase reporter, IL-6 stimulated, 5 h; at 7.69 µM (top of the series) unless noted;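 also: ME-180 cervical cancer cells given 40 pM IL-6 alongside compound; SIE-controlled beta-lactamase reporter measured as 460/530 nm FRET emission ratio; % is scaled to controls: 0 for no effect and ±100 for the full control effect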
How it was run: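 Screening format detects activators and inhibitors alike: ME-180 SIE-bla cells stimulated at 40 pM IL-6 for 5 hrs with compound, then dual-emission beta-lactamase read at 405 nm excitation.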

[4] = target: Glucocorticoid receptor (Homo sapiens) (UniProt P04150); assay: GR-GFP Redistribution (AID 450;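 active = compounds whose dose series gives a full or clear partial fitted curve of increased nuclear translocation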; also: potency is read from the fitted curve at half-maximal effect); settings: U2OS GR-GFP nuclear translocation, laser cytometry, 2 h
[5] = target: Glucocorticoid receptor (Homo sapiens) (UniProt P04150); assay: GR-EFC Redistribution (AID 451; calls by dose curve; also: potency is read from the fitted curve at half-maximal effect); settings: CHO-K1 GR-EFC translocation, beta-gal luminescence, 2 h
How it was run: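 CHO-K1 cells stably expressing nuclear-localized β-gal enzyme acceptor and GR fused C-terminally to the enzyme donor fragment; ligand-driven nuclear translocation restores β-gal by complementation. Compounds titrated up to 46 uM final, 2 h at 37 °C; luminescence read.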

[6] = target: Mitogen-activated protein kinase 10 (Mus musculus) (UniProt Q61831); assay: JNK3 AlphaScreen Assay (AID 530); settings: JNK3 lysate, c-Jun phosphorylation; series mostly up to 11.4 µM;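 also: kinase came from lysate of stimulated human HepG2 cells; signal reports phosphorylation of biotinylated GST-cJun 1-79 at Ser73 with 10 µM ATP; % is scaled to controls: 0 for no effect and ±100 for the full control effect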
How it was run: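 Inhibitors reduce antibody binding to phosphorylated biotin-cJun, lowering AlphaScreen luminescence. Lysates from HepG2 cells pre-activated by IL-1beta plus TNF-alpha supplied JNK3; compounds were titrated.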

[7] = target: 3',5'-cyclic-AMP phosphodiesterase 4B (Homo sapiens) (UniProt Q07343); assay: qHTS Assay for Inhibitors of PDE-IV (AID 607; active = well fitted activation curve with a large enough effect in the main read-out, with a control signal flat, not every such curve was filed as active; also: % of control where 0% means no effect); settings: HEK293 ACTOne CNG channel cells, membrane potential fluorescence; series mostly up to 22.9 µM
How it was run: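 The readout is membrane depolarisation from a cAMP-sensing CNG channel, detected with a potential dye at ex 535/em 590. Cells were HEK293-derived (endogenous PDE-IV) at 1000 cells/well, titrated up to 22.9 uM final.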

[8] = NFAT Signaling Pathway (AID 444); settings: Jurkat NFAT-bla M1, carbachol, beta-lactamase ratio, 5 h; at 7.69 µM (top of the series) unless noted;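 also: carbachol stimulus at about its EC50 of 1 µM final; % is scaled to controls: 0 for no effect and ±100 for the full control effect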
How it was run: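 Jurkat cells carrying an NFAT-driven β-lactamase reporter and co-transfected muscarinic M1 receptor were treated with compound plus carbachol (1 uM final, an EC50 level) for 5 h at 37 °C. CCF4 loading followed for 1 h at RT; 460/530 nm ratio gave %activity.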

[9] = target: Cytochrome P450 2C19 (Homo sapiens) (UniProt P33261); assay: qHTS Assay for Inhibitors and Substrates of Cytochrome P450 2C19 (AID 899; active = well fitted curve in the direction sought with a large enough effect; an effect the other way counts as inactive or inconclusive; also: potency is read from the fitted curve at half-maximal effect; nearly all actives have a fitted effect of over 60% in size); settings: recombinant CYP2C19, luciferin-H EGE luminescence; series mostly up to 11.4 µM
How it was run: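 In 50mM KPO4, the reaction held 5nM enzyme and KM-level (10uM) Luciferin-H EGE; it ran 60 min at 37C after NADPH regeneration and a 10 min compound preincubation. Luminescence values were scaled to 57uM ketoconazole as complete inhibition.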

[10] = target: Cytochrome P450 2C9 (Homo sapiens) (UniProt P11712); assay: qHTS Assay for Inhibitors and Substrates of Cytochrome P450 2C9 (AID 883; active = well fitted curve in the direction sought with a large enough effect; an effect the other way counts as inactive or inconclusive; also: potency is read from the fitted curve at half-maximal effect; nearly all actives have a fitted effect of over 60% in size); settings: recombinant CYP2C9, luciferin-H luminescence, 60 min; series mostly up to 11.4 µM
How it was run: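 CYP2C9 deoxyluciferin hydroxylation, 37C, 60 min with NADPH regeneration; 10nM enzyme, 100uM Luciferin-H (KM). Glo detection reagent stopped reaction; luminescence normalized to sulphaphenazole (57uM) full inhibition.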

[11] = target: Cytochrome P450 3A4 (Homo sapiens) (UniProt P08684); assay: qHTS Assay for Activators of Cytochrome P450 3A4 (AID 885; active = well fitted curve in the direction sought with a large enough effect; an effect the other way counts as inactive or inconclusive; also: nearly all actives have a fitted effect of over 65% in size); settings: recombinant CYP3A4, Luciferin-PPXE luminescence, 60 min; series mostly up to 11.4 µM
How it was run: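 Steps: enzyme/substrate mix dispensed; compound added, 10 min RT; NADPH regeneration solution added, 60 min RT; luciferin detection buffer stops reaction; 20 min later luminescence measured.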

Sequence of 3',5'-cyclic-AMP phosphodiesterase 4B (Homo sapiens) (Q07343 whole entry, looked up): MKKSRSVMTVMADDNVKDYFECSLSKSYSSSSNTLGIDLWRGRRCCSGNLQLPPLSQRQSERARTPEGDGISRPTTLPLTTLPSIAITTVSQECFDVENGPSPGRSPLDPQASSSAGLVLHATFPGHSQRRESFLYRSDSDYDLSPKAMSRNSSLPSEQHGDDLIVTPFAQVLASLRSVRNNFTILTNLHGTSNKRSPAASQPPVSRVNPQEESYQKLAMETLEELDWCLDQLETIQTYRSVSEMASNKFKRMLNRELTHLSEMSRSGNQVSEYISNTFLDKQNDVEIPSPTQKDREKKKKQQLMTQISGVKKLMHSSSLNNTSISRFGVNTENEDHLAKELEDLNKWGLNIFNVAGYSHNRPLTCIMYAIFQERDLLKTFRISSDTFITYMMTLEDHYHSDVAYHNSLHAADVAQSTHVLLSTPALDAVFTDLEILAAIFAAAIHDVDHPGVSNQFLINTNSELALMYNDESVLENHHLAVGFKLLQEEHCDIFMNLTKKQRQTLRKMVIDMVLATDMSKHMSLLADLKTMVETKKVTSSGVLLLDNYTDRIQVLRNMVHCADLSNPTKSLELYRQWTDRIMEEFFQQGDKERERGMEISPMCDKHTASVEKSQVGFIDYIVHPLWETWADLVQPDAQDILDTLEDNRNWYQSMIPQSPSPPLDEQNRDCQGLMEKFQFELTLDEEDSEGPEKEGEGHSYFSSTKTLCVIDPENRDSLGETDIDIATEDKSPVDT
Sequence of Lysosomal acid glucosylceramidase (Homo sapiens) (P04062 whole entry, looked up): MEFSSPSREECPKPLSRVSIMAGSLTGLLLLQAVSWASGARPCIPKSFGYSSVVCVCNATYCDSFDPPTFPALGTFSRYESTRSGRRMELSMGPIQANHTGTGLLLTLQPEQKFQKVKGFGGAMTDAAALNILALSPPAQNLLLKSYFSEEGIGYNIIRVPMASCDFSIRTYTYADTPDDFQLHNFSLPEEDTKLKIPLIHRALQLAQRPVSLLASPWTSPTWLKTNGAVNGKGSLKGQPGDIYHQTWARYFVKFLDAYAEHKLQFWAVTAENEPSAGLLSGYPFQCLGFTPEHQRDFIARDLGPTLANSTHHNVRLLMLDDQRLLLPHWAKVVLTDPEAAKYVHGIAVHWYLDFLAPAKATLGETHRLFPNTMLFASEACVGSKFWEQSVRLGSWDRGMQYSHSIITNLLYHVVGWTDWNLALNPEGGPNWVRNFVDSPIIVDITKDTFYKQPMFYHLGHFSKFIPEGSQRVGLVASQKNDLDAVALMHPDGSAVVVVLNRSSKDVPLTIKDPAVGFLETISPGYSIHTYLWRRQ
Sequence of Glucocorticoid receptor (Homo sapiens) (P04150 whole entry, looked up, the tested form may be a part): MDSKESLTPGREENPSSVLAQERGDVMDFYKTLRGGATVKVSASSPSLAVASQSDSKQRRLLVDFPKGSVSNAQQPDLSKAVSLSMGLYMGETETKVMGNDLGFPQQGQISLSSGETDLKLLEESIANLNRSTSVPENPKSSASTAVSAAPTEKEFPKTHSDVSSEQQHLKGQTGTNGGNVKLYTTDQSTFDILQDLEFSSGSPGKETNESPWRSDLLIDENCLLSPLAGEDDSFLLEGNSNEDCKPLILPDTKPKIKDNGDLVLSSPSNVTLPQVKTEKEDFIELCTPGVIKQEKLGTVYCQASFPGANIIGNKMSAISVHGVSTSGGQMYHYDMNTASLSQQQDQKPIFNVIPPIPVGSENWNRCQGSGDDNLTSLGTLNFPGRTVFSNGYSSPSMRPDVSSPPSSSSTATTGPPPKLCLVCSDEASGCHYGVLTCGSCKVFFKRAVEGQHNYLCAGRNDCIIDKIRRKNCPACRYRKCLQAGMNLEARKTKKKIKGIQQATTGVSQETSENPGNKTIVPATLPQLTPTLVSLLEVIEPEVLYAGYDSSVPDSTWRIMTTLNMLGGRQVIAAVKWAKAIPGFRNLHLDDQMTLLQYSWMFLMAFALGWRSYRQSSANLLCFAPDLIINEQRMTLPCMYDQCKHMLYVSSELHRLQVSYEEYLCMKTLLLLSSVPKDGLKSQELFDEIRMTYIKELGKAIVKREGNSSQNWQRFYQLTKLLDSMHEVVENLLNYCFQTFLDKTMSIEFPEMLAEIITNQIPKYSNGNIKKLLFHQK
Sequence of Cytochrome P450 3A4 (Homo sapiens) (P08684 whole entry, looked up): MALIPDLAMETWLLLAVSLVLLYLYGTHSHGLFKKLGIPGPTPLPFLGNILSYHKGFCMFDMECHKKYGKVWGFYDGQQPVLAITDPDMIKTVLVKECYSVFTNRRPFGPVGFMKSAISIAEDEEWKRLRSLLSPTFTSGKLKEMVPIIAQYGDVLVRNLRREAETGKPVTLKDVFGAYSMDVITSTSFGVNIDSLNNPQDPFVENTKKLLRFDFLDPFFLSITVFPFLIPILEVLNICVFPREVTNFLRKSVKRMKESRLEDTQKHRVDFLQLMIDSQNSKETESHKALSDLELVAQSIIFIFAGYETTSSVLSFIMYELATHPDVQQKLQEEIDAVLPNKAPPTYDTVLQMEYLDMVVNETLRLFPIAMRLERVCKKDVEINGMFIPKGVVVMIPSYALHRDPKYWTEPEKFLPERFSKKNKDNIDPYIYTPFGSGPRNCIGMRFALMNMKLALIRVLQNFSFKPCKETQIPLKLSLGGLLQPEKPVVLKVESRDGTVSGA
Sequence of Cytochrome P450 2C9 (Homo sapiens) (P11712 whole entry, looked up): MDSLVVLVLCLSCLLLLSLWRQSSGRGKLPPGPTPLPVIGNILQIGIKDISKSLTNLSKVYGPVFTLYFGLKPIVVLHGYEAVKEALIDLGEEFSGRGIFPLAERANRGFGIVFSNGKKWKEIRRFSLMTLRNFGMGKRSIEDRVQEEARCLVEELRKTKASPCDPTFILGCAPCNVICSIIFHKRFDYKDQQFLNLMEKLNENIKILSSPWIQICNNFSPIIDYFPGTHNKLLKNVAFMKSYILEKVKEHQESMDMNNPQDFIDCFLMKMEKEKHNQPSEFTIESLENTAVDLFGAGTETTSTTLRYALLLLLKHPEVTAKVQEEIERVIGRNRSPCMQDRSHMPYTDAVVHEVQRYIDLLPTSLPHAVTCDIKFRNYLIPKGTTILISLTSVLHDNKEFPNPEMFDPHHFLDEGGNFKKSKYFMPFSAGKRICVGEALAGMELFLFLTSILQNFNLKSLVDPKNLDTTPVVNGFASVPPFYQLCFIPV
Sequence of Cytochrome P450 2C19 (Homo sapiens) (P33261 whole entry, looked up): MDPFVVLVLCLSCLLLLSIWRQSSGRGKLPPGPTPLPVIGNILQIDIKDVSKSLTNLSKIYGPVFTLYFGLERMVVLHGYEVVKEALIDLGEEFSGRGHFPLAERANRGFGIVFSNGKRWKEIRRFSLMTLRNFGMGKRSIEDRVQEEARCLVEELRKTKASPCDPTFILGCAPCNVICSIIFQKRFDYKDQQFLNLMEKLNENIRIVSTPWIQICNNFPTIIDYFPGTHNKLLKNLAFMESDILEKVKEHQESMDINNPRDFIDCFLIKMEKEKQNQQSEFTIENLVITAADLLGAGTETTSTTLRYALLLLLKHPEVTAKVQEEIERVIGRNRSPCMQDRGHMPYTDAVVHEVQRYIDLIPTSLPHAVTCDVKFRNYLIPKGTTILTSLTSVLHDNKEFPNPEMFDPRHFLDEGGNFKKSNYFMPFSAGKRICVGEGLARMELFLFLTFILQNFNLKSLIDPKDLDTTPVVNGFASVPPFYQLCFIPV

C[C@H](CCC(=O)O)[C@H]1CC[C@@H]2[C@H]3CC[C@H]4C[C@H](O)CC[C@@]4(C)[C@@H]3CC[C@@]21C
inactive: Potency [1] > 11.4 µM | activity change, negative = inhibition [2] 17.2% | activity, negative = inhibition [3] -10% | Potency [4] > 46 µM | Potency [5] > 9.22 µM | Potency [6] | Potency [7]

NC(Cc1ccccc1)(C(=O)O)C(=O)O
inactive: Potency [1] > 11.4 µM | activity change, negative = inhibition [2] 4.48% | activity, negative = inhibition [3] -6.13% | Potency [4] > 46 µM | Potency [5] > 9.22 µM | Potency [6] | Potency [7]

Nc1ncnc2nc(-c3ccc(C[P+](c4ccccc4)(c4ccccc4)c4ccccc4)cc3)[nH]c12
inactive: Potency [1] > 11.4 µM | activity change, negative = inhibition [2] 3.32% | activity, negative = inhibition [3] 1.06% | Potency [4] > 46 µM | Potency [5] > 9.22 µM | Potency [6] | Potency [7]

[N-]=[N+]=NC[C@@H]1O[C@@H](n2cnc3c(N)ncnc32)[C@@H]2O[C@@H]21
inactive: Potency [1] > 11.4 µM | activity change, negative = inhibition [2] 8.89% | activity, negative = inhibition [3] -3.75% | Potency [4] > 46 µM | Potency [5] > 9.22 µM | Potency [6] | Potency [7]

COc1ccc(C[C@H](O)CN2CCOCC2)cc1
inactive: Potency [1] > 11.4 µM | activity change, negative = inhibition [2] -3.04% | activity, negative = inhibition [3] 9.2% | Potency [4] > 46 µM | Potency [5] > 9.22 µM | Potency [6] | Potency [7]

Clc1ccc(/C=C\c2nc(Cl)c(-c3ccc(Cl)cc3)c(Cl)n2)cc1
inactive: Potency [1] > 11.4 µM | activity change, negative = inhibition [2] -5.65% | activity, negative = inhibition [3] -0.809% | Potency [4] > 46 µM | Potency [5] > 9.22 µM | Potency [6] | Potency [7]

O=C(O)[C@@H](O)[C@H](O)C(=O)O
inactive: Potency [1] > 11.4 µM | activity change, negative = inhibition [2] -6.26% | activity change, negative = inhibition [8] 14.9% | Potency [4] > 46 µM | Potency [5] > 9.22 µM | Potency [6] | Potency [7]

COc1ccccc1-c1nc(NCCc2cnc[nH]2)c2ccccc2n1
inactive: Potency [1] > 11.4 µM | activity change, negative = inhibition [2] 17.1% | activity, negative = inhibition [3] 22.8% | Potency [4] > 46 µM | Potency [5] > 46 µM | Potency [6] | Potency [7]

S=C(CSc1ccccc1)Nc1cccc2ccccc12
active: Potency [9] 0.794 µM
inactive: Potency [1] > 11.4 µM | activity change, negative = inhibition [2] 8.58% | activity change, negative = inhibition [8] -12.1% | Potency [4] > 46 µM | Potency [5] > 9.22 µM | Potency [7]

COc1ccc(Oc2ncc3nc(C)c(=O)n(Cc4ccc(F)cc4)c3n2)cc1
inactive: Potency [1] > 11.4 µM | activity change, negative = inhibition [2] -26.5% | activity, negative = inhibition [3] -12.2% | Potency [4] > 9.22 µM | Potency [5] > 46 µM | Potency [6]

O=[N+]([O-])c1ccc2c(N=Nc3ccc4ccccc4c3O)c(O)cc(S(=O)(=O)O)c2c1
inactive: Potency [1] > 11.4 µM | activity change, negative = inhibition [2] -18.5% | activity change, negative = inhibition [8] -9.87% | Potency [4] > 46 µM | Potency [5] > 9.22 µM | Potency [7] | Potency [11]
active: Potency [10] 3.16 µM

NS(=O)(=O)c1ccc(N=Nc2ncccc2O)cc1
inactive: Potency [1] > 11.4 µM | activity change, negative = inhibition [2] 7.11% | activity, negative = inhibition [3] 5.47% | Potency [4] > 46 µM | Potency [5] > 9.22 µM | Potency [6] | Potency [7]

NC(=O)SCC(=O)Nc1ccc2ncccc2c1
inactive: Potency [1] > 11.4 µM | activity change, negative = inhibition [2] 1.01% | activity change, negative = inhibition [8] 12.1% | Potency [4] > 46 µM | Potency [5] > 9.22 µM | Potency [6] | Potency [7]

COc1ccc(-c2nc3cnc(N4CCNCC4)nc3n(Cc3cccc(OC)c3)c2=O)cc1
active: activity change, negative = inhibition [2] 109% [activator] | activity change, negative = inhibition [8] 101% [activator]
inactive: Potency [1] > 11.4 µM | Potency [4] > 9.22 µM | Potency [5] > 46 µM | Potency [7] | Potency [11]

c1ccc2c[n+](CCCC[n+]3ccc4ccccc4c3)ccc2c1
inactive: Potency [1] > 11.4 µM | activity change, negative = inhibition [2] 9.12% | activity, negative = inhibition [3] -5.69% | Potency [4] > 46 µM | Potency [5] > 9.22 µM | Potency [6] | Potency [7]

O=C(O)c1cc(-c2ccc(-c3ccccc3)cc2)nc2cc3ccccc3cc12
inactive: Potency [1] > 11.4 µM | activity change, negative = inhibition [2] -7.09% | activity, negative = inhibition [3] -0.262% | Potency [4] > 46 µM | Potency [5] > 9.22 µM | Potency [6] | Potency [7]

O=C(O)[C@H](/C=C\c1ccccc1)c1ccccc1
inactive: Potency [1] > 11.4 µM | activity change, negative = inhibition [2] 0.652% | activity change, negative = inhibition [8] -12% | Potency [4] > 46 µM | Potency [5] > 9.22 µM | Potency [6] | Potency [7]

Fc1cccc(Cl)c1/C=N\N=C1c2ccccc2-c2ccccc21
inactive: Potency [1] > 11.4 µM | activity change, negative = inhibition [2] 13.6% | activity, negative = inhibition [3] 6.95% | Potency [4] > 46 µM | Potency [5] > 9.22 µM | Potency [6] | Potency [7]
